{
  "source": "PubChem BioAssay (Tox21)",
  "note": "Records with an inconclusive call do not appear. Unmarked numbers belong to inactive results. Calls of active or inactive are those of the source. The call rests on the fitted dose curve; in most records, active means well fitted activation curve with a large enough effect in the signal ratio in the repeat runs (not every such curve was filed as active); inconclusive means weak or mixed curves; inactive means flat fitted curve, though single readings scatter; the % refers to the signal ratio. On the % scale 0 is the no-effect control and ±100 the full control effect.",
  "data": [
    {"test": "qHTS assay to identify small molecule agonists of the hypoxia (HIF-1) signaling pathway (AID 1224846)", "settings": "HRE-bla ME-180 cells, beta-lactamase ratio, 17 h; series mostly up to 76.8 µM; activation: at the top concentration", "source_text": "U.S. Tox21 Program National Center for Advancing Translational Sciences [NCATS] NIH Chemical Genomics Center [NCGC] U.S. Environmental Protection Agency [EPA] National Institutes of Environmental Health Sciences [NIEHS] National Toxicology Program [NTP] U.S. Food and Drug Administration [FDA] Tox21 Assay Overview: Hypoxia-inducible factor-1 (HIF-1) is the major hypoxia-regulated transcription factor that controls cellular responses to low oxygen concentration. HIF-1 is composed of two subunits: hypoxia responsive HIF-1-alpha and constitutively expressed HIF-1-beta, which is also known as aryl hydrocarbon receptor nuclear translocator. During hypoxic conditions, HIF-1-alpha heterodimerizes with HIF-1-beta and translocates into the nucleus where the HIF-1 complex binds to the hypoxia-response element (HRE) and activates expression of target genes such as VEGF (vascular endothelial growth factor). The HIF-1 pathway is essential to normal growth and development, and is involved in the pathophysiology of cancer, inflammation, and ischemia. Using a beta-lactamase reporter-gene under control of the hypoxia response element, a cell-based assay [CellSensor(TM) HRE-bla ME-180 from Life Technologies, Carlsbad, CA] was used to measure hypoxia-induced signaling. Tox21 10K library compounds were measured for their ability to induce the reporter gene activity.\nTox21 Assay Protocol Summary: HRE-bla ME-180 cells were dispensed at 2,000 cells per well in 6 uL of assay medium containing 0.5% dialyzed FBS into black wall/clear-bottom 1536-well plates using a Multidrop Combi (Thermo Scientific, Waltham, MA) dispenser. After the assay plates were incubated at 37C and 5% CO2 for 5 hrs, 23 nL of compounds dissolved in DMSO, positive controls or DMSO only was transferred to each well of the assay plate using a Pintool station (Kalypsys, San Diego, CA). The assay plates were incubated at 37C and 5% CO2 for 17 hrs. One uL of LiveBLAzerTM B/G FRET substrate (CCF4-AM) (Life Technologies) was added to each well using a Flying Reagent Dispenser (Aurora Discovery, San Diego, CA).", "values": [
      {"smiles": "CCOC(=O)/C=C/C(=O)O", "activation": "-0.456%"},
      {"smiles": "O=C(N[C@@H](c1ccccc1)[C@@H]1CCCCN1)c1cccc(C(F)(F)F)c1Cl", "activation": "2.04%"},
      {"smiles": "C=CC(C)(C)CC(=O)OC", "activation": "2.09%"},
      {"smiles": "C=CC(=O)NCOCC(C)C", "activation": "1.32%"},
      {"smiles": "CC[C@@H]([C@H](C)O)n1ncn(-c2ccc(N3CCN(c4ccc(OC[C@@H]5CO[C@@](Cn6cncn6)(c6ccc(F)cc6F)C5)cc4)CC3)cc2)c1=O", "activation": "0.743% [at 35.5 µM]"},
      {"smiles": "CCC(C(=O)OCCOCCN(CC)CC)c1ccccc1", "note": "(stereo not given)", "activation": "0.853% [at 35.5 µM]"},
      {"smiles": "COc1cc2c(N3CCN(C(=O)Nc4ccc(OC(C)C)cc4)CC3)ncnc2cc1OCCCN1CCCCC1", "activation": "-1.1% [at 35.5 µM]"},
      {"smiles": "C=CC(=C)CCCC(C)(C)OC(C)=O", "activation": "-0.183%"},
      {"smiles": "COC(=O)Nc1nc2ccc(C(=O)c3cccs3)cc2[nH]1", "activation": "-0.472% [at 35.5 µM]"},
      {"smiles": "Cc1ccnc2ccccc12", "activation": "-1.36%"},
      {"smiles": "COCc1c(C(C)C)nc(C(C)C)c(/C=C/[C@@H](O)C[C@@H](O)CC(=O)O)c1-c1ccc(F)cc1", "outcome": "inactive"},
      {"smiles": "Brc1cc(-c2ccc(Br)c(Br)c2Br)cc(Br)c1Br", "activation": "2.24% [at 35.5 µM]"},
      {"smiles": "CN1C(=O)CC(C)(c2ccccc2)C1=O", "note": "(stereo not given)", "activation": "0.466% [at 35.5 µM]"},
      {"smiles": "Nc1ccc(S(=O)(=O)O)cc1", "activation": "-0.068%"},
      {"smiles": "O=C(C(=O)c1ccccc1)c1ccccc1", "activation": "-0.659%"},
      {"smiles": "CC(=O)[C@H]1CC[C@H]2[C@@H]3C=CC4=CC(=O)CC[C@@]4(C)[C@@H]3CC[C@]12C", "activation": "0.676% [at 35.5 µM]"},
      {"smiles": "NC(=O)N(O)[C@@H]1C=C[C@H](Oc2cccc(Oc3ccc(F)cc3)c2)C1", "activation": "4.07%"},
      {"smiles": "CCCCCCCCCOC(C)=O", "activation": "0.335%"},
      {"smiles": "CC(N)CN", "note": "(stereo not given)", "activation": "-0.48%"},
      {"smiles": "CC#N", "activation": "0.0619%"},
      {"smiles": "O=C(OCCOCCO)c1ccccc1Nc1cccc(C(F)(F)F)c1", "activation": "4.29% [at 35.5 µM]"},
      {"smiles": "Cc1cc(C(=C2C=CC(=Nc3ccc(S(=O)(=O)O)cc3S(=O)(=O)O)C=C2)c2ccc(Nc3ccc(S(=O)(=O)O)cc3)cc2)ccc1N", "activation": "-0.145% [at 35.5 µM]"},
      {"smiles": "CC1(C)O[C@@H]2C[C@H]3[C@@H]4CCC5=CC(=O)C=C[C@]5(C)[C@H]4[C@@H](O)C[C@]3(C)[C@]2(C(=O)CO)O1", "activation": "-0.426% [at 35.5 µM]"},
      {"smiles": "CC(=O)CC(c1ccc([N+](=O)[O-])cc1)c1c(O)c2ccccc2oc1=O", "note": "(stereo not given)", "activation": "0.218% [at 35.5 µM]"},
      {"smiles": "CC(C)c1nnc2ccc(-c3ocnc3-c3cc(F)ccc3F)cn12", "activation": "2.82%"},
      {"smiles": "CN1CCN(CCCN2c3ccccc3Sc3ccc(S(=O)(=O)N(C)C)cc32)CC1", "activation": "1.52% [at 35.5 µM]"},
      {"smiles": "CCCCOC(=O)CCS", "activation": "-0.156%"},
      {"smiles": "Cc1cc(OI)c(C(C)C)cc1-c1cc(C(C)C)c(OI)cc1C", "activation": "2.31% [at 35.5 µM]"},
      {"smiles": "CCOC(=O)OCC", "activation": "-1.34%"},
      {"smiles": "COc1cc2ncnc(Nc3ccc(F)c(Cl)c3)c2cc1OCCCN1CCOCC1", "activation": "2.69% [at 35.5 µM]"},
      {"smiles": "CCC(=O)OC/C=C/c1ccccc1", "outcome": "inactive"},
      {"smiles": "CCOC(=O)N1CCC(n2c(=O)[nH]c3cc(Cl)ccc32)CC1", "activation": "1.18% [at 35.5 µM]"},
      {"smiles": "CCCOCCOCCO", "activation": "-0.0796%"},
      {"smiles": "NC(=O)Cn1c(=O)cc(CCN2CCN(c3nccc4sccc34)CC2)c2ccc(F)cc21", "activation": "-0.616%"},
      {"smiles": "CCN(Cc1cccc(S(=O)(=O)O)c1)c1ccc(C(=C2C=CC(=[N+](CC)Cc3cccc(S(=O)(=O)[O-])c3)C=C2)c2ccccc2)cc1", "activation": "-0.643% [at 35.5 µM]"},
      {"smiles": "CCCC(=O)O[C@]1(C(=O)COC(=O)CC)CC[C@H]2[C@@H]3CCC4=CC(=O)CC[C@]4(C)[C@H]3[C@@H](O)C[C@@]21C", "activation": "-2.77% [at 15.8 µM]"},
      {"smiles": "CCCCCCCCCCCC[N+](C)(C)CC(=O)[O-]", "activation": "-0.461%"},
      {"smiles": "CC(=O)Oc1ccc2c(c1)CC[C@@H]1[C@@H]2CC[C@]2(C)[C@@H](O)CC[C@@H]12", "activation": "-0.389% [at 35.5 µM]"},
      {"smiles": "CCOC(=O)C(C)Oc1ccc(Oc2nc3ccc(Cl)cc3o2)cc1", "note": "(stereo not given)", "activation": "4.96%"},
      {"smiles": "C=CCCCCCCCCCCCCCCCC", "activation": "0.0723% [at 7.01 µM]"}
    ]}
  ]
}
